# Laboratory results published in PubChem BioAssay (NCI).
# “And” between values parts separate entries of the source, which are not always exact repeats. Equal values may be shown once. Compounds without any hit were thinned out: in the full panel of roughly 83,000, 20% have a hit.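 A percent growth of 40 corresponds to 60% growth inhibition; 0 means no net growth; -100 means all cells died. Active threshold: below 10.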 A number with no mark means an inactive call. The source made the active and inactive calls.
# Experiments:
# Assay in all cases: NCI-60 one-dose screen, 48 h (100 = growth as untreated, 0 = no growth, -100 = all killed)
# Details in all cases: 10 µM unless noted
# [1] = system: HCT-15 colon
# [2] = system: HT29 colon
# [3] = system: SNB-75 CNS
# [4] = system: SNB-19 CNS
# [5] = system: U251 CNS
# [6] = system: PC-3 prostate
# [7] = system: SK-MEL-5 melanoma
# [8] = system: UACC-62 melanoma
# [9] = system: LOX IMVI melanoma
# [10] = system: SK-MEL-28 melanoma
SMILES,growth [1],growth [2],growth [3],growth [4],growth [5],growth [6],growth [7],growth [8],growth [9],growth [10]
Cc1ccc(-c2nc3nc(-c4ccccc4)nc(N4CCCNCC4)c3o2)cc1,-81.5% (active),-86.1% (active),-59.8% (active),25.9%,-84.9% (active),-88.9% (active),-57.3% (active),-81.4% (active),-89.8% (active),-89.3% (active)
COc1ccc2nc3cc(Cl)ccc3c(NCCCNCCC(C)O)c2c1 (stereo not given),2.36% (active),4% (active),-58.8% (active),-25.6% (active),-41.4% (active),-50% (active),-96.7% (active),-57% (active),-68% (active),-59.3% (active)
CCCCC1=C(Br)C(=O)c2nc(C)ccc2C1=O,95.5%,107%,84.4%,92.5%,89.6%,80.3%,92.6%,84.9%,89.1%,105%
CCN(CC)CC#CCOC(=O)[C@]1(C)CCC[C@]2(C)c3ccc(C(C)C)cc3CC[C@@H]12,52.4%,46.5%,97.5%,92%,79.7%,64.3%,77.1%,71.8%,92.6%,84.8%
CCCCCCCCCCCCCCCC(=O)O[C@@H]1[C@@H](O)[C@@H](O)C([C@H](NC(=O)[C@@H]2C[C@@H](CCC)CN2C)[C@H](C)Cl)O[C@@H]1SC (stereo not given in full),99.9%,111%,96.2%,101%,102%,97.6%,99.9%,104%,105%,112%
CCCCC(NC(=O)CN1C(=O)/C(=C/C(C)=C/c2ccccc2)SC1=S)C(=O)O (stereo not given),108%,120%,98.7%,95.7%,110%,107%,101%,92.7%,94.7%,104%
COc1ccc(Cl)cc1Nc1nc(C(F)(F)F)ccc1C(=O)N/N=C/c1ccc(N(C)C)cc1,87.3%,107%,88.8%,86%,92.6%,97.3%,95.6%,102%,95.2%,88.2%
COc1ccc(Oc2nc(Nc3ccc(N4CCOCC4)cc3)ncc2NC(=O)c2cccc(C(F)(F)F)c2)cc1,58.6%,42.2%,82.3%,87.5%,69.3%,53.7%,92.2%,78.4%,52.4%,99.5%
O=[N+]([O-])c1cc(C(F)(F)F)ccc1Sc1ccc(C(F)(F)F)cc1[N+](=O)[O-],71.2%,18.5%,86%,91.5%,83.9%,84.6%,82.7%,77.8%,28.1%,80.6%
Cc1nc2sc(C(=O)Nc3cccc4ccccc34)c(N)c2cc1C(=O)/C=C/c1ccccc1,-63.3% (active),-47.9% (active),8.27% (active),-27.1% (active),-67.3% (active),-8.41% (active),-17.8% (active),7.54% (active),-73.1% (active),23.6%
COc1cc(OC)cc(-c2ccc(-c3ccc(C(=N)N)cn3)s2)c1,41.7%,37.2%,94.6%,92.1%,5.78% (active),69.1%,80.5%,98.2%,14%,109%
CC1(C)C(N)=Nc2cc(OCCCN3Cc4ccc(OCCc5cn(CC(=O)N6CCC(CCN7CCCC7)CC6)nn5)cc4C3)c(OCC3CC3)cc21,97.2%,74.2%,93.8%,104%,97.7%,84.5%,103%,98.6%,100%,108%
Clc1cccc(Nc2ncnc3ccc(-c4cncc(-n5cnnn5)c4)cc23)c1,70.2%,74%,59.9%,79.5%,76.1%,42.9%,65.8%,85.3%,70.3%,97.3%
Cc1ccc(-c2nc(SCC(=O)c3ccc(C#N)cc3)[nH]c(=O)c2C#N)cc1,105%,97.9%,87.5%,106%,100%,104%,114%,99.2%,92.9%,103%
Nc1ccc(-c2nc3ccc4[nH]ncc4c3c3c2CCCC3)cc1F,15.5%,28%,19.3%,41.9%,26.8%,27.7%,4.72% (active),14.5%,29.4%,34.4%
CCOC(=O)c1c(-c2ccc(C)cc2)c(C#N)c(=O)n(-c2cccc(C(F)(F)F)c2)c1N,101%,111%,76.3%,88.8%,102%,110%,101%,99%,96.9%,102%
CCCNNC(=O)/C=C/c1ccc(CNCCc2c(C)[nH]c3ccccc23)cc1,42.8% [2.5 µM],5.78% [2.5 µM] (active),56.9% [2.5 µM],28.6% [2.5 µM],8.11% [2.5 µM] (active),31.5% [2.5 µM],-13.3% [2.5 µM] (active),-46% [2.5 µM] (active),0.891% [2.5 µM] (active),10.1% [2.5 µM]
CCCCC#Cc1c(/C=C(\CCCC)SCC)n(C)c(=O)[nH]c1=O,89.8%,92.6%,90.1%,107%,117%,94.1%,99%,90.4%,96.6%,118%
CN1CCN(CCNC(=O)c2cccc(CN3c4cccc5c4C(=Cc4cccnc43)N(C)C5=O)c2)CC1,10.7%,17.7%,-11.2% (active),42.9%,48.2%,39.6%,12.9%,17.3%,8.25% (active),67.8%
COc1cc(-c2nc(SCCC(C)C)nc(Nc3ccc(F)cc3)c2C#N)cc(OC)c1OC,88.8%,55%,30.8%,45.5%,29.7%,75.9%,97.6%,80.5%,79.2%,104%
O=c1c(/C=C/c2ccco2)nnc2sc(Nc3ccc(Cl)cc3)nn12,108%,93.5%,79.9%,94.2%,108%,92.2%,93.5%,92.4%,97.6%,108%
Cc1nc(Nc2ncc(C(=O)Nc3c(C)cccc3Cl)s2)cc(N2CCN(CCO)CC2)n1,32.5% and 21.3%,5.06% (active) and -19.7% (active),-32.6% (active) and -35.7% (active),68.7% and 40.1%,57.6% and 37.2%,54.1% and 40.7%,66.6% and 53.8%,55.3% and 34.9%,-66.3% (active) and -93.8% (active),64% and 36%
Cc1ccc(/C=C2\COc3ccc(O)c(O)c3C2=O)cc1,-16.5% (active),12.9%,13.5%,24.8%,-3.38% (active),-10.4% (active),1.84% (active),-19.7% (active),-83.3% (active),35.6%
C=C(C)[C@@H]1CC[C@]2(C)[C@H](CC(=O)N[C@H]3[C@@H]4C[C@](C)(C(=O)OC)CC[C@]4(C)CC[C@]32C)[C@@]1(C)CCC#N,68.6%,70.9%,96.5%,89%,79.9%,42.9%,49.7%,68.3%,96.9%,104%
